# Only some compounds are listed: those with a hit (about 4.8% of all), similar ones and a draw of the others.
# hcDAF12 agonist: H. contortus DAF-12 activation, primary screen; HEK293 hcDAF-12 lit1-tk-luc reporter, luminescence; 0% DMSO, 100% Δ7-dafachronic acid; activation, % at 6.8 µM; hit rate 1.4% among 370,000;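 active = activation above the mean of all tested compounds plus 3 SD, cut at about 5.5% in these data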;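 note: 100% = response to 3 µM Δ7-dafachronic acid high control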
# hgDAF12 agonist: agonists of H. glycines DAF-12 nuclear receptor. HEK293 GAL4-hgDAF12 UAS-luciferase reporter, agonist luminescence; normalized to butyrate control. hit rate 1.8% among 370,000. activation, % at 6.8 µM;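 active = activation above a cutoff set at the mean of all screened compounds plus 3 SD, cut at about 10% in these data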;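 note: 0% = DMSO wells and 100% = sodium butyrate wells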
# ssDAF12 agonist: S. stercoralis DAF-12 activation, primary screen. HEK293 ssDAF-12/GRIP1 lit1-tk-luc reporter, luminescence; % of 3 µM dafachronic acid response. activation, % at 6.8 µM. hit rate 1% among 370,000;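 active = activation above the mean over all tested compounds plus 3 SD, cut at about 0.9% in these data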;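 note: 0% = DMSO-only wells and 100% = 3 µM delta7-dafachronic acid wells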
# DAX1 inh-1: inhibits human nuclear receptor DAX1; P51843; HEK293 Gal4-DAX1 luciferase reporter, luminescence; inhibition, % at 6.75 µM; hit rate 0.99% among 340,000; AID 504766;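 active = inhibition above the mean over all tested compounds plus 3 SD, cut at about 4.2% in these data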;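 note: 0% = DAX1-transfected cells with DMSO and 100% = empty-vector control cells with DMSO; inhibition shows as a rise in luminescence from relieved DAX1 repression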
# Target sequence (P51843 207-470 limits assumed): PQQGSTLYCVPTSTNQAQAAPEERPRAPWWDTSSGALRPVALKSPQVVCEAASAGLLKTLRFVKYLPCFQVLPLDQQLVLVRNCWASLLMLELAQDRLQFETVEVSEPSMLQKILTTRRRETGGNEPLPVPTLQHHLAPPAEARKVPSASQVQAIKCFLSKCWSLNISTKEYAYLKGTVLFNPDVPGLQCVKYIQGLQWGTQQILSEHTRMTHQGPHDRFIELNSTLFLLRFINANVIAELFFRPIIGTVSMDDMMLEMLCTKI
# DAX1 inh-2: blocks DAX1 repression of SF-1 activated StAR promoter. HEK293T StAR-luciferase reporter, SF-1/DAX-1 repression relief. inhibition, % at 6.8 µM. hit rate 1.1% among 370,000;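 active = inhibition above the mean over all tested compounds plus 3 SD, cut at about 3.6% in these data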;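 note: 0% = DAX-1 cells with DMSO and 100% = cells lacking DAX-1 with DMSO; higher inhibition means more luminescence from relief of DAX-1 repression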
# SMARCA2 activ: activators of SMARCA2 function; hit rate 1% among 370,000; activation, % at 9.1 µM; MG213 cells, MMTV-luciferase reporter, dexamethasone, overnight; in the data active = activation above about 7.8%;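 note: 0% = vehicle wells and 100% = reference activator wells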
# hgDAF12 ag: confirmation of H. glycines DAF-12 agonists; AID 743050; activation, % at 6.8 µM; hit rate 80% among 3,300; shares compounds with hgDAF12 agonist; HEK293 GAL4-hgDAF12 luciferase reporter, agonist mode; percent of butyrate response;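 active = mean activation over triplicate wells above the hit cutoff derived from the earlier primary screen, cut at about 11% in these data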;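 note: 0% = DMSO low control and 100% = 2 mM sodium butyrate high control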
# LXRb DAF12 ctr: counter-screen for DAF-12 agonists: agonists of human LXR-beta | shares compounds with hgDAF12 agonist | activation, % at 6.8 µM | HEK293 Gal4-LXR luciferase reporter, 24 h | 3,300 tested, under 10 active;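 active = mean activation of the triplicate above a set limit carried over from the primary screen, none filed active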
# * = called active by the depositor; x = no result shown.
SMILES,hcDAF12 agonist,hgDAF12 agonist,ssDAF12 agonist,DAX1 inh-1,DAX1 inh-2,SMARCA2 activ,hgDAF12 ag,LXRb DAF12 ctr
CCN(CC)c1ccc(NC(=O)c2ccc(Br)o2)cc1,3,16*,0,5.0*,4,4,15*,1
CCOC(=O)N1CCN(c2cc(=O)n(-c3ccccc3Cl)c(=O)[nH]2)CC1,1,-4,-1,1,1,-1,x,x
c1ccc2cc(Cn3ccnc3)ccc2c1,-2,1,-1,1,0,6,x,x
COc1cc(/C=N/NS(=O)(=O)c2ccc3ccccc3c2)ccc1OCc1ccc(C(=O)O)cc1,3,15*,0,-7,3,1,13*,1
CCc1nc2c(OCc3ccc(Cl)cc3)cccn2c1N(C)C(=O)c1ccco1,-2,-3,-2,x,-1,-2,x,x
O=C(CN(Cc1ccccc1C(F)(F)F)C(=O)CNC(=O)c1ccco1)NC1CCCC1,0,-2,-1,1,0,-4,x,x
COc1ccc(NCC(=O)Nc2cccc(S(=O)(=O)N3CCCC3)c2)cc1Cl,0,-1,-2,0,0,-2,x,x
Cc1ccc(/C=N/NC(=O)c2nnn(-c3nonc3N)c2CN(C)C)o1,-2,2,-1,1,0,-2,x,x
CC(=O)N1CCC(=NNc2nc3ccccc3[nH]2)CC1,4,16*,1,x,1,2,6,0
Cc1ccc2c(c1)c1c(n2CC(O)CN2CCCCCC2)CCCC1 (stereo not given),-1,0,-1,2,0,-3,x,x
N#Cc1c(NC(=O)c2ccccc2)sc2c1CCC2,5.7*,16*,1,-1,0,1,23*,1
CC(=NNc1ccc([N+](=O)[O-])cn1)c1ccccc1,1,13*,0,1,2,8,16*,1
COc1cc(/C=N/O)ccc1OCc1ccc(C(=O)O)cc1,3,13*,0,-6,2,5,16*,1
CN(CC(=O)N1CCc2ccccc21)S(=O)(=O)c1cccs1,3,13*,0,2,3,7,12*,1
Cc1ccc(Nc2nc(C)cs2)cc1,4,16*,0,1,2,5,14*,1
CCNC(=O)c1sc2cc(C)ccc2c1Cl,3,15*,0,1,1,5,10,0
CCOC(=O)c1ccc(NC(=O)C2CC3CCC2C3)cc1 (stereo not given),6.5*,14*,0,x,3,7.9*,17*,1
CCN(Cc1ccc(NC(C)=O)cc1)CC1CCCN(CCc2cccc(F)c2)C1 (stereo not given),-1,0,-1,0,0,4,x,x
Nc1ccc(-c2nc3ccccc3s2)cn1,5,14*,1,2,2,6,20*,1
O=C(NC1CCCC1)C(C1CC1)n1c(-c2cc3ccccc3[nH]2)nc2ccccc21 (stereo not given),6,22*,1.0*,x,3,3,14*,0
COc1cccc(NC(=O)COC(=O)c2ccc(F)cc2F)c1,-1,-2,0,0,0,0,x,x
C/C(=N\NC(=O)c1csc(C)c1C)c1ccco1,2,7,0,1,1,3,x,x
C/C(=N\NC(=O)c1nnn(-c2nonc2N)c1CN(C)c1ccccc1)c1cccnc1,5,13*,1,-1,2,1,0,0
COc1ccc(-c2ccc(C(=O)Nc3cccc(F)c3)c3occc23)c(C)c1,4,14*,0,x,3.7*,-1,6,1
Cc1ccc2nc(-c3ccc(N4C(=N)SC5CS(=O)(=O)CC54)cc3)sc2c1 (stereo not given),2,14*,0,1,1,5,13*,0
SMILES,hcDAF12 agonist,hgDAF12 agonist,ssDAF12 agonist,DAX1 inh-1,DAX1 inh-2,SMARCA2 activ,hgDAF12 ag,LXRb DAF12 ctr
Ic1ccc(N2CCN(Cc3c[nH]c4ncccc34)CC2)cc1,-2,-4,-2,0,-3,-7,x,x
O=C(c1cc(-c2ccc(O)cc2)on1)N1CCCC1,5,15*,1,2,3,6,13*,1
COc1ccc(/C=C2\C(=O)c3ccccc3OC2c2ccccc2)cc1 (stereo not given),-2,6,-2,1,-1,2,x,x
C[C@@H](C(=O)Nc1ccc2c(c1)OCCO2)n1nnc2ccccc2c1=O,2,13*,0,2,1,8,14*,1
CCOc1ccc(-c2n[nH]c(=S)o2)cc1,0,2,-1,2,1,3,x,x
Cc1cc(C)nc(Oc2ccc(Br)cc2Br)n1,-1,7,0,0,1,-2,x,x
Cc1cc2nc(-c3ccc(SCC(=O)Nc4ccc(S(=O)(=O)NC5CC5)cc4)nc3)[nH]c2cc1C,5.6*,16*,1.2*,0,4.5*,2,17*,1
O=C(Nc1ccc2c(c1)CCC2)c1cccs1,3,16*,1.2*,1,3,1,17*,1
Cc1csc(Nc2ccc(Cl)cc2)n1,-2,9,0,1,1,0,x,x
CCOc1ccc2ccccc2c1CNCCN1CCOCC1,0,0,-1,0,0,-1,x,x
Cc1cc(NC(=O)CS(=O)(=O)c2cn(Cc3ccccc3Cl)c3ccccc23)no1,-3,-3,-2,-3,-1,-5,x,x
Cc1nn2c(-c3ccc(F)cc3)ccnc2c1Cl,-1,-1,-1,1,0,-2,x,x
CNc1cncc(-c2ccc(CN(C)C)cc2)n1,2,16*,-1,x,4.0*,4,9,0
Nc1nc(-c2ccc3c(c2)CCCC3)cs1,2,16*,0,1,2,1,11*,1
COc1ccc2c3n([n+]([O-])c2c1)CCN=C3c1cc(Cl)c(N)c(Cl)c1,1,1,-1,-1,-1,1,x,x
Fc1ccc(Cn2ccc3ccc(-c4ccc5ccn(Cc6ccccc6)c5c4)cc32)cc1,2,-1,0,x,-1,-1,x,x
CCCCN(CC)S(=O)(=O)c1ccc(C(=O)Nc2nnc(CSC)o2)cc1,0,1,0,1,-1,-5,x,x
CC1(C)CC(=O)C=C(c2ccccc2-c2ccc3cc[nH]c3c2)C1=O,-1,-3,-2,4,0,0,x,x
CC(NC(=O)c1cc2c(=O)n(C)c3ccccc3c2n1C)c1ccc2c(c1)OCCO2 (stereo not given),-1,17*,-1,0,0,0,-4,0
O=C(/C=C/c1ccccc1)C1C(=O)c2ccccc2C1=O,5,22*,1,0,1,4,12*,0

# Bioassay records as filed in PubChem.
